# Laboratory results reported in PubChem BioAssay AID1626 (SRMLSC, 2009).
# Out of some 220,000 compounds screened, about 2,000 (0.91%) were called active. About 2% were inconclusive and are not listed. These entries were drawn from the full list. Measured potencies and affinities stand elsewhere. A number with no mark means an inactive call. No stated cut-off is given here; in the data, inconclusive means inhibition above about 80% without an active follow-up result; inactive means below that; test concentration not stated here.
# Test: M. tuberculosis H37Rv growth inhibitors, H37Rv strain (AID 1626);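 further: bacteria incubated seven days before Alamar blue readout; 0% = bacteria only wells and 100% = bacteria with antibiotic wells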
# Conditions: active compounds read high, concentration not given here
row,Compound,inhibition [%]
1,COC(=O)CCSCC(=O)Nc1nnc(C)s1,-2.82
2,CCN(CC)C(=O)CSc1nnc(-c2ccc(F)cc2)n1N,3.27
3,CC(=O)Oc1ccc(C(=O)Nc2cccc(C(=O)c3cccc(NC(=O)c4ccc(OC(C)=O)cc4)c3)c2)cc1,74.4
4,COC1=CC(=O)CC(C)C12Oc1cc(OC)cc(OC)c1C2=O (stereo unspecified),-7.12
5,COCCNC(=O)/C(C#N)=C\c1ccc(CNS(=O)(=O)c2ccccc2)o1,-0.59
6,O=C1c2ccccc2C(O)(c2ncc[nH]2)N1CCc1ccccc1 (stereo unspecified),-2.48
7,c1ccc2c(NCC3CCCO3)nc(N3CCCCC3)nc2c1 (stereo unspecified),1.41
8,Clc1nc(NCc2ccco2)nc(N2CCCCC2)n1,5.51
9,OCCN1CCN(c2nc(NCc3ccco3)c3ccccc3n2)CC1,-2.39
10,COc1ccccc1Nc1nc(NCc2ccco2)c2ccccc2n1,83.7
11,OCCNc1nc(N2CCN(Cc3ccccc3)CC2)nc2ccccc12,-8.82
12,c1ccc(CNc2nc(NCc3ccco3)nc(N3CCOCC3)n2)cc1,10.6
13,CCOCCCNC(=O)c1cc2c(=O)n3cccc(C)c3nc2n1C,1.27
14,c1ccc(-c2ncc3c(ccc4ccccc43)n2)cc1,4.61
15,CCOc1ncccc1C(=O)Nc1ccccc1C(=O)NCc1ccc2c(c1)OCO2,-0.12
16,Cc1ccccc1Nc1nc(N)nc(CSc2nnc(C)n2C)n1,3.87
17,Cc1ccc(C2N=C(N)Nc3nc4ccccc4n32)cc1 (stereo unspecified),-6.16
18,NC1=NC(c2ccccc2Cl)n2c(nc3ccccc32)N1 (stereo unspecified),7.21
19,CCOC(=O)C1=C(C)Nc2nc3ccccc3n2C1c1ccccc1 (stereo unspecified),-9.7
20,CCn1c2ccccc2c2cc(C3N=C(N)Nc4nc5ccccc5n43)ccc21 (stereo unspecified),-6.84
21,Cc1cccc(C2N=C(N)Nc3nc4ccccc4n32)c1 (stereo unspecified),-9.29
22,NC1=NC(c2ccc(Cl)cc2)n2c(nc3ccccc32)N1 (stereo unspecified),4.44
23,O=C1C2C3CCC(C3NCc3ccccc3)C2C(=O)N1Cc1ccccc1 (stereo unspecified),-0.18
24,OC(CSc1ccc(F)cc1)CN1CCN(c2ccccc2)CC1 (stereo unspecified),2.78
25,Cc1nc(-c2nc(-c3c(C(=O)NNC(=O)Nc4ccccc4)noc3C)cs2)cs1,1.03
26,Cc1nc(NC(=O)c2cc(-n3cnnc3)ccc2Cl)ccc1Br,0.92

row,Compound,inhibition [%]
1,O=C(COC(=O)c1ccc(-c2ccc([N+](=O)[O-])cc2)o1)NC(=O)NC1CCCCC1,31
2,O=C(NC12CC3CC(CC(C3)C1)C2)c1ccc(=O)oc1,-2.56
3,O=C(NC12CC3CC(CC(C3)C1)C2)c1ccccc1,2.5
4,COc1ccc(CC(=O)OCC(=O)NC(=O)NC23CC4CC(CC(C4)C2)C3)cc1,0.65
5,CCN(Cc1cc2ccc(C)cc2[nH]c1=O)C(=O)c1cccnc1,3.56
6,COCCSc1nnc(NS(=O)(=O)c2ccc(C)cc2)s1,-4.12
7,O=C(CSc1nnc(-c2ccco2)n1Cc1ccccc1)OC1CCCCC1,-11.8
8,N/C(=N\OC(=O)/C=C/c1ccccc1)c1ccc(Cl)cc1,1.43
9,COC(=O)c1cc(C#N)c(N2CCOCC2)nc1C,-9.18
10,O=C(O)c1ccccc1-c1ccc(/C=C/c2cc(C(F)(F)F)[nH]c(=O)n2)o1,-2.38
11,O=C(O)c1cc(Cl)ccc1-c1ccc(/C=C/c2cc(C(F)(F)F)[nH]c(=O)n2)o1,-1.69
12,Cc1ccc(S(=O)(=O)Nc2cc(C(C(=O)OC(C)C)C(=O)C(F)(F)F)c(O)c3ccccc23)c(C)c1 (stereo unspecified),-10.5
13,CCc1nc(N)c(C#N)c(-c2ccc(OC)c(OC)c2)c1C,-2.13
14,O=C(/C=C/c1ccc(OCCCF)cc1)Nc1ccnc(-c2cccnc2)n1,-6.59
15,COc1ccc(CNC(=O)/C=C/c2ccc(OCCCF)cc2)cc1,11.3
16,CC(=O)Nc1ccc2nc(SCC(=O)N3CCOCC3)sc2c1,5.08
17,O=C(Nc1ccc2nc(SCc3ccc(Cl)cc3)sc2c1)c1ccccc1C(=O)N1CCOCC1,4.76
18,CCCn1c(=O)c(C(=O)NCc2ccc(OC)c(OC)c2)c(O)c2ccccc21,-0.33
19,COc1ccc(-c2nc(NC(=O)c3nc4nccc(C)n4n3)sc2C)cc1,-7.46
20,Cc1ccc(-c2nc(NC(=O)c3cc(C(C)(C)C)nn3C)sc2C)cc1Cl,78.4
21,C1CN(CC2CCN(c3nc4nonc4nc3N3CCSCC3)CC2)CCO1,-0.53
22,CCCCc1ccc(NC(=O)CC(C)=O)cc1,77.5
23,CCCCc1ccc(NC(=O)N[C@@H](C)C(=O)O)cc1,0.78
24,CCCCc1ccc(NC(=O)OC)cc1,58
25,CCCCc1ccc(NC(=O)CC(C)(C)C)cc1,5.76
26,CCN(CC)C(=O)C1=C(C)Nc2ncnn2C1c1cccnc1 (stereo unspecified),-0.97

row,Compound,inhibition [%]
1,Cc1nn2c(-c3ccccc3)ccnc2c1-c1ccccc1,-0.56
2,OCC1OC(n2nnc3ccccc32)C(O)C(O)C1O (stereo unspecified),-9.39
3,Cc1cc(NC(=O)CCl)no1,65
4,Cc1cc(NC(=O)CCl)on1,0.735
5,CSc1nc(=O)n2cc(C)ccc2n1,0.11
6,CCOC(=O)C(NC(C)=O)(Nc1ccc(S(=O)(=O)Nc2cc(C)nc(C)n2)cc1)C(F)(F)F (stereo unspecified),-6.92
7,Cc1ccc(NC(=O)c2ccc(CSc3ccccn3)cc2)cc1,14.1
8,O=C(Nc1ccccc1)c1ccc(CSc2ncccn2)cc1,3.69
9,CCOC(=O)C(=CNc1ccc(Oc2cncc(Cl)c2)nc1)C(=O)OCC,2.61
10,O=C(Nc1ccc(-n2nncc2-c2ccco2)cc1)c1ccc(F)cc1,0.33
11,Cc1onc(-c2ccccc2Cl)c1C(=O)Nc1ccc(-n2nncc2-c2ccco2)cc1,68
12,Cc1ccc(-c2nnn(CC(=O)N3CCCCC3)n2)o1,-0.84
13,CC(OC(=O)C1=COCCO1)C(=O)Nc1ccccc1C#N (stereo unspecified),-7.04
14,CC(C)(C)NC(=O)Nc1ccc(Br)cc1,-1.24
15,CCC(C)NC(=O)Nc1ccc(Br)cc1 (stereo unspecified),1.26
16,COc1c(Cl)cc(Cl)cc1C(=O)Nc1ccc(NC(=O)c2cccs2)cc1,56.1
17,COc1ccc(C(=O)/C=C\c2ccc(NC(=O)c3cccs3)cc2)cc1,-0.27
18,CC1SCC(=O)N(CC(=O)Nc2ccc3c(c2)OCCO3)C1=O (stereo unspecified),2.44
19,Nc1nc2ccccc2n1C(=O)c1ccco1,2.98
20,Cn1c(CNC(=O)c2ccc(F)cc2)nc2ccccc21,-0.81
21,Cc1ccc(S(=O)(=O)/N=C(\c2ccc(F)cc2)n2c(C)nc3ccccc32)cc1,4.23
22,Nc1nc2ccccc2n1C(=O)CCc1ccccc1,0.09
23,O=C(COc1ccc2ccccc2c1)N1c2ccccc2Sc2ccccc21,2.2
24,CN(Cc1ccccc1)S(=O)(=O)c1ccc(NS(C)(=O)=O)cc1,-4.2
25,CC(=O)Nc1cc(Br)ccc1O,3.76
26,CN(Cc1ccccc1)C(=O)c1cc2ccccc2o1,6.83

row,Compound,inhibition [%]
1,CCOc1cc(C(=O)Nc2ccc(F)cc2)cc(Br)c1OC,9.07
2,CCN(CC)c1ccc(/C=N/OCC(=O)N2CCCc3ccccc32)cc1,1.23
3,Cc1ccccc1-c1cnn(-c2cccc([N+](=O)[O-])c2)c1N,5.3
4,CNc1c([N+](=O)[O-])cnn1-c1ccccc1Cl,4.21
5,O=C(CSc1nnc(NC(=O)Cc2ccccc2)s1)NCc1ccco1,-1.92
6,O=C(O)c1sccc1S(=O)(=O)c1ccccc1,-0.34
7,Cn1nccc1C(=O)Oc1ccc(/C=N/NC(=O)c2ccccc2O)cc1,-6.68
8,Cc1nnc(Cl)c2nn(-c3ccccc3)c(C)c12,-0.17
9,Cc1ccc(CSc2nnc(CCNC(=O)OC(C)(C)C)o2)cc1,7.99
10,CC(C)(C)OC(=O)NCCCCCc1nnc(SCc2cccc(F)c2)o1,75
11,Cc1cccc(CSc2nnc(CCNC(=O)OC(C)(C)C)o2)c1,15
12,CC(C)(C)OC(=O)NCCCCCc1nnc(SCc2ccc(F)cc2)o1,60.9
13,O=S(=O)(NC1CCCc2ccccc21)c1cnc[nH]1 (stereo unspecified),1.01
14,Nc1ccccc1C(=O)OCC(=O)c1ccc2c(c1)OCCO2,-1.04
15,O=C(COC(=O)c1cccs1)c1ccc2ccccc2c1,7
16,Nc1nc(N)c(N=Nc2ccc(SCC(=O)O)cc2)c(=O)[nH]1,-4.15
17,CN(C)S(=O)(=O)N(CC(=O)NCCSCc1ccccc1)c1ccccc1,22.6
18,Cc1ccc(CN2CCN(Cc3ccncc3)CC2CCO)o1 (stereo unspecified),-0.74
19,CCN(CC)CCOC(=O)c1ccc([N+](=O)[O-])cc1,1.65
20,O=C1c2ccccc2C(=O)N1c1ccc(Cl)cc1,-5.9
21,Cc1ccc(N2C(=O)C3C(c4ccccc4)(C2=O)C3(c2ccccc2)c2ccccc2)cc1 (stereo unspecified),7.89
22,Cc1cccc(N2C(=O)c3cccc4c(N5CCCCC5)c([N+](=O)[O-])cc(c34)C2=O)c1C,9.67
23,CCc1ccccc1N1C(=O)c2cccc3c(N4CCOCC4)c([N+](=O)[O-])cc(c23)C1=O,7.95
